# NPSR antagonist: neuropeptide S receptor (human) antagonism, cAMP | Q6W5P4 | CHO-NPSR cells, cAMP TR-FRET, antagonist mode | Potency, µM (titrated, usually from 38.3 µM), for inactives: at the highest dose activity change, negative = inhibition, hits mostly inhibitors | 220,000 tested, 1% active; further: on the % scale 0 is the no-effect control and ±100 the full control effect; nearly all actives have a fitted effect of over 50% in size
# JMJD2E inh: inhibitors of human JMJD2E histone demethylase; B2RXH2; JMJD2E catalytic domain, FDH-coupled NADH fluorescence (FDH is formaldehyde dehydrogenase); Potency, µM (series often up to 57.1 µM), for the others: at the highest dose activity change, negative = inhibition, hits mostly inhibitors; 230,000 tested, 1.6% active; active means well fitted inhibition curve with a large enough effect, not every such curve was filed as active; inconclusive means small, poorly fitted or top-dose-only effect, or another doubt; inactive means no such curve, though single readings can be large or run the other way;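 further: 0% = wells with enzyme and -100% = buffer wells without enzyme; nearly all actives have a fitted effect of over 50% in size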
# Target sequence (B2RXH2 1-337 limits assumed): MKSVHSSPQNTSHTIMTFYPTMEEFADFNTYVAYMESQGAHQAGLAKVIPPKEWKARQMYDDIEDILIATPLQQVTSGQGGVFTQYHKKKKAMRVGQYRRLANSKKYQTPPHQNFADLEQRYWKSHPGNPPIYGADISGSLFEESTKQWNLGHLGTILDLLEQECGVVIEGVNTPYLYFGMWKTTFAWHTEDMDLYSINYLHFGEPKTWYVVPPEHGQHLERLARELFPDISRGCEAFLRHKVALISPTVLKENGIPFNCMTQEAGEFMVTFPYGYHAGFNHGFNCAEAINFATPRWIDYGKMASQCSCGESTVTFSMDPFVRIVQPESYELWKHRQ
# Sfp inh: blocks B. subtilis Sfp PPTase activity; Q9F4F7; Biochemical Sfp PPTase activity, qHTS; Potency, µM, inactives show largest response in the series, negative = inhibition, usual class: inhibitors; 310,000 tested, 3.5% active; AID 1490;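 further: the enzyme is Sfp with the accession as filed and its product quenches rhodamine fluorescence; 0% = enzyme reaction without inhibitor and -100% = no enzyme wells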
#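 Sfp 15 nM + cpd, 15 min RT; start w/ rhodamine-CoA 5 uM, BHQ-2-YbbR 12.5 uM (final); 50 mM Hepes pH 7.6, 10 mM MgCl2, 0.01% NP-40, 0.01% BSA; read 525/598 nm at 0 and 30 min.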
# KAT2A inh: inhibitors of human GCN5L2 histone acetyltransferase | Q92830 | GCN5L2 HAT assay, ThioGlo1 CoA-SH fluorescence | Potency, µM (doses to about 58.9 µM), for the others: top-dose activity change, negative = inhibition, actives largely listed as inhibitors | 390,000 tested, 0.21% active | AID 504327; further: on the % scale 0 is the no-effect control and ±100 the full control effect
#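 qHTS, 1536-well. 20nM enzyme, pH 7.5 HEPES/EDTA/Tween-20 buffer; 15 min compound preinc., RT. Start: 75uM H3(1-25), 70uM AcCoA, 50uM ThioGlo1. Read Ex340/Em540 at t=0 (autofluorescence flag) and t=20 min.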
# IMPase Li cell: membrane-permeable IMPase blocker, potentiated with lithium | CHO-M1 cells, IP1 TR-FRET (IP-One), carbachol + lithium | Potency, µM (top dose mostly 59.4 µM), for the others: top-dose activity, negative = IMPase inhibition, most hits filed as inhibitors | 210,000 tested, 0.35% active | AID 1457;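 further: IP1 builds up when IMPase is blocked and the TR-FRET signal falls; plate controls were basal vehicle for no effect and high inhibitor control for full effect; nearly all actives have a fitted effect of over 50% in size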
#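 Lithium-sensitised IP1 accumulation assay; M1-expressing CHO cells treated 30 min at 37C with compound. Competitive antibody detection by time-resolved FRET followed a 10 min room-temperature lysis step.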
# Epigenetic reg: regulators of epigenetic silencing causing reporter derepression in mouse cells; murine LDR cells, GFP reporter derepression, 30 h; Potency, µM (doses to about 53.9 µM), for inactives: at the top dose GFP activation, usual class: activators; 280,000 tested, 0.2% active; AID 1865; further: % of control where 0% means no effect; nearly all actives have a fitted effect of over 60% in size
#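 In this reporter-derepression format, murine cells bearing a silenced integrated CMV-GFP locus incubate with test compound (30 h, 37 C), then are washed and imaged; fluorescent objects of 20–120 um count as induced cells.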
# Starred values were filed as active, the others as inactive; ? = inconclusive; nt = no result shown; [ ] = remark or other dose. Rows were chosen to be rich in hits. Some 3.6% of all compounds tested hit in one or more screens of this group. Unless noted, the call rests on the fitted dose curve; in most records, active means well fitted curve in the direction sought with a large enough effect; inconclusive means small, poorly fitted or top-dose-only effect, or another doubt; inactive means no such curve, though single readings can be large; an effect the other way counts as inactive or inconclusive. Potency means the concentration at half of the fitted maximal effect.
SMILES,NPSR antagonist,JMJD2E inh,Sfp inh,KAT2A inh,IMPase Li cell,Epigenetic reg
COc1ccc(/C=C(/C#N)c2nc(-c3ccc(-c4ccccc4)cc3)cs2)cc1OC,nt,nt,nt,3.9%,nt,10µM*
CS(=O)(=O)Nc1cccc(-c2nccc(-n3ccnc3)n2)c1,nt,?,56.2µM*,-23.5%,2.4%,1.3%
CC(C)=CCC/C(C)=C/Cc1c(O)ccc(C(=O)/C=C/c2ccc(O)cc2)c1O,-29.9%,-2.9%,15.8%,-14.7%,0.9%,1.0%
O=C1CC(Sc2nnc(-c3ccccc3O)o2)C(=O)N1c1ccccc1 (stereo unspecified),?,-18.3%,56.2µM*,-13.0%,-15.0%[38.3 µM],0.6%
COc1ccc2c(c1)O[C@@H](c1ccc3c(c1)OCO3)[C@H](OC(=O)NCc1ccc3c(c1)OCO3)C2=O,nt,-9.0%,-1.2%,nt,7.0%,-1.1%
O=[N+]([O-])c1ccc(S(=O)(=O)N2CCSC2c2ccco2)cc1 (stereo unspecified),-3.6%,-1.2%,39.8µM*,-13.1%,nt,0.0%
C#C[C@]1(O)CC[C@H]2[C@H]3[C@H](CC[C@@]21C)C1=C(CC(=O)CC1)C[C@@H]3C,nt,nt,13.9%,-8.2%,nt,nt
COc1ccc(C2C3C=CCC(c4cccc(/C=C/c5ccccc5)c4)C3C(=O)N2Cc2ccccc2)cc1Cl (stereo unspecified),nt,nt,-5.7%,nt,nt,nt
Nc1nc(=O)c2[nH]cnc2n1O,nt,nt,nt,nt,-13.6%,nt
COC(C)=O,nt,nt,nt,nt,-0.1%,nt
CCOc1ccc(S(=O)(=O)N(C(C)=O)c2ccc3oc(C)c(C(=O)OC)c3c2)cc1,nt,nt,nt,0.0%,nt,-0.1%
COc1ccc2c(c1OC)C(Cc1ccccc1)N1CCc3cc4c(cc3C1=C2)OCO4 (stereo unspecified),nt,-2.2%,50.1µM*,?,14.2%,3.9%
Cc1c(-c2ccccc2)c(=O)oc2c(CN3CCCC3)c(O)ccc12,nt,nt,nt,35.5µM*,nt,-4.5%
O=C(CCc1ccc(O)c(O)c1)N/N=C/c1ccc2c(c1)OCO2,nt,nt,39.8µM*,-17.8%,nt,nt
CSCc1ccc(C(=O)N2CCC(CCC(=O)N(C)Cc3ccccc3)CC2)o1,nt,nt,50.1µM*,-4.8%,nt,nt
COC(=O)[C@@H](N)Cc1ccc(O)c(O)c1,4.4%[46.1 µM],12.6µM*,56.2µM*,-10.8%,5.9%,-0.2%
O=C1CC(c2ccco2)CC(O)=C1C=Nc1cc(Cl)ccc1Cl (stereo unspecified),-7.6%,0.4%,50.1µM*,-13.2%,-2.5%,-1.3%
C[N+]1([C@H](CO)Cc2c[nH]c3ccccc23)Cc2ccccc2C1,nt,nt,nt,nt,5.3%,nt
CCOC(=O)COc1ccc(C2NC(C(=O)O)CS2)cc1 (stereo unspecified),-4.2%[46.1 µM],?,44.7µM*,-2.5%,-1.2%[38.3 µM],0.9%
CC1CC=CC2C1C(=O)N(Cc1ccccc1)C2c1cccc([N+](=O)[O-])c1 (stereo unspecified),nt,nt,-12.8%,nt,nt,nt
Cc1ccc(NC(=O)CSC2=C(C#N)C(c3ccc4c(c3)OCO4)CC(=O)N2)cc1C (stereo unspecified),-22.4%[46.1 µM],-6.7%,12.1%,-4.0%,7.6%,-0.8%
ICCc1ccccc1,nt,nt,nt,nt,4.3%,nt
COC(=O)c1ccc(/C=N/Nc2nc(-c3ccccc3)cs2)cc1,16.1%[46.1 µM],-9.1%,-13.3%,1.2%,nt,-1.8%
O=c1c2ccccc2sn1-c1ccccc1,?,25.1µM*,0.501µM*,1µM*,30.6%[38.3 µM],-1.0%
CCCCC(=O)N1C/C=C\C(c2ccc(OC)cc2)N(Cc2ccc(F)cc2)C(=O)C1Cc1ccccc1 (stereo unspecified),nt,nt,-1.6%,nt,nt,nt
Cc1cccc(CN2C(=O)N/C(=C/c3cc(C)n(-c4cc(C)ccn4)c3C)C2=O)c1,15.8µM*,?,-10.8%,-4.7%,50.1%[38.3 µM],0.0%

# Source: PubChem
